The panel holds about 83,000 compounds, 20% with a hit somewhere; the sample as a whole holds those more often.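 Assay: single dose, 48 h. Readout: percent growth (0 = no net growth; negative = cell death). Active: <10.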 The source made the active and inactive calls.
system: HOP-92 NSCLC; test: NCI-60 one-dose screen, 48 h (100 = growth as untreated, 0 = no growth, -100 = all killed); conditions: 10 µM unless noted

SMILES | growth
Cc1[nH]ccc2cc3nc4ccccc4c3cc12 | 31.9% (inactive)
NS(=O)(=O)c1ccc(-n2ncc3c(N/N=C/c4ccccc4)ncnc32)cc1 | 87.6% (inactive)
O=C(C(=O)c1cc(Br)ccc1O)c1cc(Br)ccc1O | 25.4% (inactive)
COc1ccc(-c2cnc(SCC(=O)Nc3ccc(-c4nc5ccccc5s4)cc3)n2-c2ccc(OC)cc2)cc1 | 93.6% (inactive)
N#CSCC1CC(O)(c2ccccc2)C(c2ccccc2)C(c2ccc(Cl)cc2)O1 (stereo not given) | -29.6% (active)
OCc1n(Cc2ccc3ccccc3c2)cc[n+]1Cc1ccc2ccccc2c1 | -2.81% (active)
c1ccc(-c2nc(Nc3nccnn3)c3ccccc3n2)cc1 | 105% (inactive)
CCOC(=O)/C=C1/SC(=Nc2ccc(C#N)cc2)N(Cc2ccco2)C1=O | 37.2% (inactive)
Cc1cnc2nc(-c3ccc(N(C)C)cc3)cn2c1 | 104% (inactive)
COc1ccc2c(c1)c(CC(=O)[Se]C)c(C)n2C(=O)c1ccc(Cl)cc1 | -6.92% (active)
COc1cc(/C=C/C(=O)C(C(=O)/C=C/c2ccc(OC(=O)CCNc3nnc(C)s3)c(OC)c2)C(=O)CCNc2nnc(C)s2)ccc1OC(=O)CCNc1nnc(C)s1 | -16.4% (active)
O=C1C2C(C(=O)N1CC[Se][Se]CCN1C(=O)C3C(C1=O)[C@H]1C=C[C@@H]3C1)[C@H]1C=C[C@@H]2C1 (stereo not given in full) | -74.4% (active)
COc1ccc(OC)c(CCn2cncc2-c2c[nH]c3cc(Br)ccc23)c1 | 20.6% (inactive)
CN(C)c1ncnc2c1ncn2C1CCCCO1 (stereo not given) | 71% (inactive)
COc1ccc2c(c1)sc1nc(-c3ccc(Br)cc3)cn12 | 101% (inactive)
O=C(Nc1ccccc1OC(=O)c1ccccc1)c1ccccc1 | 89.5% (inactive)
Cc1csc(C#Cc2cncc(O)c2)n1 | 121% (inactive)
COc1ccc2nc(NC(=O)CN3CCn4c(nnc4C(F)(F)F)C3)sc2c1 | 101% (inactive)
CCOC(=O)C(Br)=P(c1ccccc1)(c1ccccc1)c1ccccc1 | 101% (inactive)
C=CCN(/C=C/CN(CC=C)CC=C)CC=C | 91.2% (inactive)

SMILES | growth
O=C1NC(=S)S/C1=C\c1cc(Br)ccc1O | 75.7% (inactive)
COc1ccc(C(=O)/C=C/c2cccc(Nc3ccnc4cc(Cl)ccc34)c2)cc1 | 29.1% (inactive)
CCCCCCCCCCOC(C)=O | 89.3% (inactive)
O=C1C(=O)c2c(nc3ccc(Cl)cn23)-c2ccccc21 | -79.8% (active)
CC(=O)OCC(=O)[C@@]1(O)CC[C@H]2[C@@H]3CCC4=CC(=O)CC[C@]4(C)[C@@]3(F)[C@@H](O)C[C@@]21C | 66.9% (inactive)
CCc1nn2c(-c3ccc(Cl)cc3C)c(-c3cc(OC)c(OC)c(OC)c3)nc2s1 | 58.1% (inactive)
COc1cc(/C=C/C(=O)C(C(=O)/C=C/c2ccc(OC(=O)CCNC34CC5CC(CC(C5)C3)C4)c(OC)c2)C(=O)CCNC23CC4CC(CC(C4)C2)C3)ccc1OC(=O)CCNC12CC3CC(CC(C3)C1)C2 (stereo not given) | 44.6% (inactive)
CN(C)c1ccc(-c2nc3ncc(Br)cc3o2)cc1 | 61.8% (inactive)
CCCc1n(Cc2ccc3ccccc3c2)cc[n+]1Cc1ccc2ccccc2c1 | -38.3% (active)
N#Cc1c(-c2ccccc2)cc(-c2ccccc2)n(CCC(=O)O)c1=O | 74.8% (inactive)
C=C1CCC2C3(C)COC(c4ccccc4)OC3CCC2(C)C1C/C=C1/C(=O)OCC1OC(C)=O (stereo not given) | 100% (inactive)
O=C(CNC(=O)c1cccc2ccccc12)Nc1ccccc1Cc1ccccc1 | 53.5% [5 µM] (inactive)
COC(=O)C1=CCC(n2cnc3c(N)ncnc32)O1 (stereo not given) | 89.9% (inactive)
O=C(NC1CCCCC1)c1ccc(Nc2ncnc3c2cnn3-c2ccccc2)cc1 | 37.7% (inactive)
COc1ccc(-c2cc(-c3cccnc3)nc3sc(C(=O)Nc4ccccc4)c(N)c23)cc1OC | 24.9% (inactive)
Clc1ccc(C2=NN(c3ccc(Cl)cc3)C(c3cccc(Nc4ccnc5cc(Cl)ccc45)c3)C2)cc1 (stereo not given) | 88% (inactive)
CCCCN=C(N)c1ccc(OCCSCCOc2ccc(C(N)=NCCCC)cc2)cc1 | 40.1% (inactive)
C/C(=C\CCc1ccoc1)CC/C=C(\C)CCCC1COC(=O)C1 (stereo not given) | 88% (inactive)
Oc1c(Cl)cc(Oc2cc(Cl)c(O)c(CN3CCOCC3)c2)cc1CN1CCOCC1 | 79% (inactive)
CCOC(=O)CCN(c1c(Cl)ssc1=O)C(C)C | 97% (inactive)

system: A549/ATCC NSCLC; test: as above; conditions: 10 µM unless noted

SMILES | growth
Cc1[nH]ccc2cc3nc4ccccc4c3cc12 | 14.6% (inactive)
NS(=O)(=O)c1ccc(-n2ncc3c(N/N=C/c4ccccc4)ncnc32)cc1 | 52% (inactive)
O=C(C(=O)c1cc(Br)ccc1O)c1cc(Br)ccc1O | 50.7% (inactive)
COc1ccc(-c2cnc(SCC(=O)Nc3ccc(-c4nc5ccccc5s4)cc3)n2-c2ccc(OC)cc2)cc1 | 101% (inactive)
N#CSCC1CC(O)(c2ccccc2)C(c2ccccc2)C(c2ccc(Cl)cc2)O1 (stereo not given) | -53.7% (active)
OCc1n(Cc2ccc3ccccc3c2)cc[n+]1Cc1ccc2ccccc2c1 | 68.6% (inactive)
c1ccc(-c2nc(Nc3nccnn3)c3ccccc3n2)cc1 | 102% (inactive)
CCOC(=O)/C=C1/SC(=Nc2ccc(C#N)cc2)N(Cc2ccco2)C1=O | 67.2% (inactive)
Cc1cnc2nc(-c3ccc(N(C)C)cc3)cn2c1 | 95.5% (inactive)
COc1ccc2c(c1)c(CC(=O)[Se]C)c(C)n2C(=O)c1ccc(Cl)cc1 | 7.25% (active)
COc1cc(/C=C/C(=O)C(C(=O)/C=C/c2ccc(OC(=O)CCNc3nnc(C)s3)c(OC)c2)C(=O)CCNc2nnc(C)s2)ccc1OC(=O)CCNc1nnc(C)s1 | 34.3% (inactive)
O=C1C2C(C(=O)N1CC[Se][Se]CCN1C(=O)C3C(C1=O)[C@H]1C=C[C@@H]3C1)[C@H]1C=C[C@@H]2C1 (stereo not given in full) | -28.4% (active)
COc1ccc(OC)c(CCn2cncc2-c2c[nH]c3cc(Br)ccc23)c1 | 31.2% (inactive)
CN(C)c1ncnc2c1ncn2C1CCCCO1 (stereo not given) | 104% (inactive)
COc1ccc2c(c1)sc1nc(-c3ccc(Br)cc3)cn12 | 95% (inactive)
O=C(Nc1ccccc1OC(=O)c1ccccc1)c1ccccc1 | 81.3% (inactive)
Cc1csc(C#Cc2cncc(O)c2)n1 | 108% (inactive)
COc1ccc2nc(NC(=O)CN3CCn4c(nnc4C(F)(F)F)C3)sc2c1 | 88.4% (inactive)
CCOC(=O)C(Br)=P(c1ccccc1)(c1ccccc1)c1ccccc1 | 106% (inactive)
C=CCN(/C=C/CN(CC=C)CC=C)CC=C | 99.6% (inactive)

SMILES | growth
O=C1NC(=S)S/C1=C\c1cc(Br)ccc1O | 107% (inactive)
COc1ccc(C(=O)/C=C/c2cccc(Nc3ccnc4cc(Cl)ccc34)c2)cc1 | 29.4% (inactive)
CCCCCCCCCCOC(C)=O | 106% (inactive)
O=C1C(=O)c2c(nc3ccc(Cl)cn23)-c2ccccc21 | -80.8% (active)
CC(=O)OCC(=O)[C@@]1(O)CC[C@H]2[C@@H]3CCC4=CC(=O)CC[C@]4(C)[C@@]3(F)[C@@H](O)C[C@@]21C | 78.4% (inactive)
CCc1nn2c(-c3ccc(Cl)cc3C)c(-c3cc(OC)c(OC)c(OC)c3)nc2s1 | 82.7% (inactive)
COc1cc(/C=C/C(=O)C(C(=O)/C=C/c2ccc(OC(=O)CCNC34CC5CC(CC(C5)C3)C4)c(OC)c2)C(=O)CCNC23CC4CC(CC(C4)C2)C3)ccc1OC(=O)CCNC12CC3CC(CC(C3)C1)C2 (stereo not given) | 29.1% (inactive)
CN(C)c1ccc(-c2nc3ncc(Br)cc3o2)cc1 | 103% (inactive)
CCCc1n(Cc2ccc3ccccc3c2)cc[n+]1Cc1ccc2ccccc2c1 | 31.6% (inactive)
N#Cc1c(-c2ccccc2)cc(-c2ccccc2)n(CCC(=O)O)c1=O | 46.6% (inactive)
C=C1CCC2C3(C)COC(c4ccccc4)OC3CCC2(C)C1C/C=C1/C(=O)OCC1OC(C)=O (stereo not given) | 83.9% (inactive)
O=C(CNC(=O)c1cccc2ccccc12)Nc1ccccc1Cc1ccccc1 | 27% [5 µM] (inactive)
COC(=O)C1=CCC(n2cnc3c(N)ncnc32)O1 (stereo not given) | 96.5% (inactive)
O=C(NC1CCCCC1)c1ccc(Nc2ncnc3c2cnn3-c2ccccc2)cc1 | 16.6% (inactive)
COc1ccc(-c2cc(-c3cccnc3)nc3sc(C(=O)Nc4ccccc4)c(N)c23)cc1OC | 74.2% (inactive)
Clc1ccc(C2=NN(c3ccc(Cl)cc3)C(c3cccc(Nc4ccnc5cc(Cl)ccc45)c3)C2)cc1 (stereo not given) | 70.9% (inactive)
CCCCN=C(N)c1ccc(OCCSCCOc2ccc(C(N)=NCCCC)cc2)cc1 | 19.5% (inactive)
C/C(=C\CCc1ccoc1)CC/C=C(\C)CCCC1COC(=O)C1 (stereo not given) | 97% (inactive)
Oc1c(Cl)cc(Oc2cc(Cl)c(O)c(CN3CCOCC3)c2)cc1CN1CCOCC1 | 78.7% (inactive)
CCOC(=O)CCN(c1c(Cl)ssc1=O)C(C)C | 93.9% (inactive)

— PubChem BioAssay (NCI)
